In the library only some 9.4% were active in any assay of this set; here they are far more common.
Rab9 promoter act = activators of Rab9 promoter. Huh7 Rab9 promoter-luciferase reporter, luminescence, 24 h. Potency, µM (series often up to 9.22 µM), without a hit: top-dose activation, negative = inhibition, most hits filed as activators. 2.8% of 320,000 active. AID 485297; also: % of control where 0% means no effect; nearly all actives have a fitted effect of over 60% in size
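Measured in stably transfected Huh7 cells bearing a Rab9 promoter–luciferase construct: 24 h compound treatment at 37 °C, followed by luminescence detection.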
SMN2 splice up = increases expression of the SMN2 splice variant; AID 1458; Potency, µM (doses to about 46.1 µM), for inactives: at the top dose activity change, positive = activation, most hits filed as activators; HEK293 SMN2-luciferase splicing reporter, luminescence, 30-36 h; 2.8% of 210,000 active; also: % of control where 0% means no effect; nearly all actives have a fitted effect of over 55% in size
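HEK293 cells carry an SMN2 […]–luciferase reporter in which exon 7 inclusion puts luciferase in frame. Cells were plated 10-12 h before compound addition, then incubated 30-36 h at 37C. ONE-Glo luminescence was read; sodium butyrate at 4.5 mM final served as control.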
FLuc modulator = counter-screen for miR-21 project: firefly luciferase inhibitors or activators | Potency, µM (doses to about 57.5 µM), inactives show at the top dose activity change, negative = inhibition, hits mostly inhibitors | AID 588342 | P08659 | 6.9% of 360,000 active | purified FLuc, Km substrates, luminescence inhibition;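 also: plate controls were vehicle for no effect and reference inhibitor for full effect; nearly all actives have a fitted effect of over 55% in size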
Target sequence (P08659 whole entry, looked up): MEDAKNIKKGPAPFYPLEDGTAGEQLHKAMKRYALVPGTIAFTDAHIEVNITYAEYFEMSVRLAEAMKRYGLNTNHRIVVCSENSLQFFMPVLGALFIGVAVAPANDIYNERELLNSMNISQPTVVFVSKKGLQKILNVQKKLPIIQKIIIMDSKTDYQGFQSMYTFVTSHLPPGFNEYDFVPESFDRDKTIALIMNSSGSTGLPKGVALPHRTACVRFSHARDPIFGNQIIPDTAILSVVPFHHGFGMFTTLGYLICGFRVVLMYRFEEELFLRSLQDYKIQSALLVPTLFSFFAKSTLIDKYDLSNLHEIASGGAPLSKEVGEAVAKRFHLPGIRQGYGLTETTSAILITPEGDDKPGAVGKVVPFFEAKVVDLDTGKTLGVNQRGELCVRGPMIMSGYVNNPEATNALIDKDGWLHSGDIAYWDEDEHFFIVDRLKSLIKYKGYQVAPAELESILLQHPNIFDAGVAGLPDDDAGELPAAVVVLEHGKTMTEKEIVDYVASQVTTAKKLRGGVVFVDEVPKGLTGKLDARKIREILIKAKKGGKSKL
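Purified P. pyralis luciferase, 10 nM final, with Km-level 10 uM D-luciferin and 10 uM ATP in 50 mM Tris acetate pH 7.5, 10 mM Mg acetate, 0.01% Tween-20, 0.05% BSA; 6-point qHTS titration about 60 µM downward; luminescence read.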
ELG1 DNA repair = inhibitors of ELG1-dependent DNA repair in HEK293T cells | HEK293T ELG1-luciferase reporter, luminescence, 16 h; DNA damage induced by 5-fluorouridine | Potency, µM (doses to about 46.1 µM), for the others: top-dose activity change, negative = inhibition, most hits filed as inhibitors | 2.3% of 330,000 active | AID 504467; also: % is scaled to controls: 0 for no effect and ±100 for the full control effect; nearly all actives have a fitted effect of over 55% in size
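Overnight (16 hr) co-exposure of 2,000 cells/well to 5-fluorouridine and compound at 37 °C preceded detection. Luciferase was quantified via ONE-Glo luminescence; loss of signal denotes inhibition.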
ELG1 genotoxic = genotoxicity induction in ELG1-luciferase HEK293T cells | HEK293T ELG1-luciferase reporter, luminescence, 16 h | 1.3% of 330,000 active | Potency, µM (series often up to 46 µM), for the others: at the highest dose activity change, positive = activation, usual class: activators; also: % of control where 0% means no effect; nearly all actives have a fitted effect of over 60% in size
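16 hr compound incubation (37 °C, 5% CO2) of HEK293T cells carrying luciferase-tagged ELG1; luciferase then measured by ONE-Glo luminescence after 30 min at RT.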
NPC1 prom act = activates the NPC1 promoter; Potency, µM (doses to about 9.22 µM), without a hit: at the top dose activation, usual class: activators; AID 485313; 2.4% of 320,000 active; Huh7 NPC1 promoter luciferase reporter, 24 h; also: % of control where 0% means no effect; nearly all actives have a fitted effect of over 60% in size
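Quantitative HTS used a cell-based reporter: Huh7 cells stably bearing the NPC1 promoter upstream of luciferase were treated with compounds for 24 h, and promoter activation was read as luminescence.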
ELG1 FLuc counter = luciferase inhibition in cell-free luciferin readout for ELG1 hits; shares compounds with ELG1 DNA repair; cell-free firefly luciferase luminescence counter-screen, ViewLux; Potency, µM (titrated, usually from 46.1 µM), inactives show top-dose activity change, negative = inhibition, actives largely listed as inhibitors; 3% of 350 active; also: % is scaled to controls: 0 for no effect and ±100 for the full control effect
ELG1 Luc conf = human ELG1 repair inhibition, luciferase-tagged ELG1 confirmation. shares compounds with ELG1 DNA repair. HEK293T ELG1-luciferase levels, luminescence; cells co-treated with 5-fluorouridine. Potency, µM (top dose mostly 46.1 µM), for the others: at the top dose activity change, negative = inhibition, most hits filed as inhibitors. 68% of 670 active. AID 624248; also: % is scaled to controls: 0 for no effect and ±100 for the full control effect; nearly all actives have a fitted effect of over 55% in size
ELG1 MMS Luc = inhibits ELG1-dependent repair under MMS stimulation in HEK293T cells | 53% of 670 active | shares compounds with ELG1 DNA repair | HEK293T luciferase-tagged ELG1 level, MMS stimulated | AID 624249 | Potency, µM (series often up to 46.1 µM), without a hit: at the highest dose activity change, negative = inhibition, most hits filed as inhibitors; also: % is scaled to controls: 0 for no effect and ±100 for the full control effect; nearly all actives have a fitted effect of over 60% in size
ELG1 5-FU = confirmation of ELG1 repair inhibitors: viability with 5FU; shares compounds with ELG1 DNA repair; cell viability with 5-FU, ELG1-dependent repair; Potency, µM (doses to about 46.1 µM), for inactives: top-dose activity change, negative = viability loss, usual class: cytotoxic; 670 tested, under 10 active; AID 624250;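 also: ELG1-luc HEK293T cells cotreated with 5-fluorouridine at 10 µM final; viability measured 16 h after compound addition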
ELG1 MMS cell = confirmation of ELG1 repair inhibitors: viability with MMS. shares compounds with ELG1 DNA repair. 33% of 670 active. Potency, µM (top dose mostly 46.1 µM), for inactives: at the top dose activity change, negative = viability loss, most hits filed as cytotoxic. Cell viability with MMS, ELG1-dependent DNA repair;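 also: ELG1-luc HEK293T cells co-treated with 10 µM MMS; viability read 16 h after compound addition; % is scaled to controls: 0 for no effect and ±100 for the full control effect; nearly all actives have a fitted effect of over 60% in size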
Cell viab unstim = affects unstimulated cell viability, ELG1 hit counter-screen; shares compounds with ELG1 DNA repair; cell viability counter-screen, unstimulated, luminescence; Potency, µM (series often up to 45.9 µM), without a hit: top-dose activity change, negative = loss of viability, most hits filed as cytotoxic; 8% of 900 active;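 also: compound exposure lasted 16 hours before reading; % is scaled to controls: 0 for no effect and ±100 for the full control effect; nearly all actives have a fitted effect of over 55% in size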
FLuc enzyme = counter-screen for ELG1 repair inhibitors: firefly luciferase inhibition | 10% of 350 active | shares compounds with ELG1 DNA repair | AID 624253 | purified firefly luciferase, luminescence counter-screen | Potency, µM (top dose mostly 57.5 µM), for inactives: top-dose activity, negative = inhibition, actives largely listed as inhibitors; also: % is scaled to controls: 0 for no effect and ±100 for the full control effect
* marks the source's active call; other numbers are inactive results. Calls follow the shape of the dose curve; as a rule, active = well fitted curve in the direction sought with a large enough effect; inconclusive = small, poorly fitted or top-dose-only effect, or another doubt; inactive = no such curve, though single readings can be large; an effect the other way counts as inactive or inconclusive. Potency is read from the fitted curve at half-maximal effect.

What do the screens show for `COc1ccc(N2CCN(C(=O)c3ccc4c(=O)n(CCc5ccc(OC)c(OC)c5)c(=O)[nH]c4c3)CC2)cc1`?
Rab9 promoter act: -17%; SMN2 splice up: -59%; FLuc modulator: -2%; ELG1 DNA repair: 1.8µM*; ELG1 genotoxic: -12%; NPC1 prom act: -25%; ELG1 Luc conf: 16µM*; ELG1 MMS Luc: 13µM*; ELG1 5-FU: 7%; ELG1 MMS cell: inconclusive; Cell viab unstim: inconclusive

What do the screens show for `CC[C@]1(c2ccccc2OC)ON(c2ccccc2C(F)(F)F)C1=O`?
Rab9 promoter act: -5%; FLuc modulator: 2%; ELG1 DNA repair: inconclusive; ELG1 genotoxic: -5%; NPC1 prom act: -13%

What do the screens show for `Cn1c(=N)n(CC(=O)O)c2ccccc21`?
Rab9 promoter act: -2%; SMN2 splice up: 18%; FLuc modulator: 0%; ELG1 DNA repair: 5%; ELG1 genotoxic: 0%; NPC1 prom act: -3%

Results for COc1cccc(NC(=O)CSc2nnc(-c3ccc(C)cc3)o2)c1 ?
Rab9 promoter act: inconclusive; SMN2 splice up: 16µM*; FLuc modulator: -2%; ELG1 DNA repair: inconclusive; ELG1 genotoxic: 10µM*; NPC1 prom act: 17%; Cell viab unstim: 1%

How did C/C(=N\NC(=O)c1c(C)nc2ccccn12)c1ccc(O)cc1O do in these assays?
Rab9 promoter act: -47%; FLuc modulator: 1%; ELG1 DNA repair: 2.9µM*; ELG1 genotoxic: inconclusive; NPC1 prom act: -37%; ELG1 Luc conf: inconclusive; ELG1 MMS Luc: inconclusive; ELG1 5-FU: -15%; ELG1 MMS cell: inconclusive; Cell viab unstim: inconclusive

What do the screens show for `CCn1cc(C(=O)NCC(OC)OC)c(=O)c2cc(S(=O)(=O)N3CCC(C)CC3)ccc21`?
Rab9 promoter act: -2%; FLuc modulator: 1%; ELG1 DNA repair: 2.6µM*; ELG1 genotoxic: -15%; NPC1 prom act: -5%; ELG1 Luc conf: 16µM*; ELG1 MMS Luc: 16µM*; ELG1 5-FU: -20%; ELG1 MMS cell: inconclusive; Cell viab unstim: 16µM*

How did Cc1cc(NC(=O)c2c(C)noc2C)no1 do in these assays?
Rab9 promoter act: 2%; FLuc modulator: 2%; ELG1 DNA repair: 0%; ELG1 genotoxic: 4%; NPC1 prom act: 0%

What do the screens show for `COc1ccc(CCNC(=S)NC(=O)c2cc(OC)c(OC)c(OC)c2)cc1OC`?
Rab9 promoter act: -1%; FLuc modulator: 2%; ELG1 DNA repair: 1.8µM*; ELG1 genotoxic: -3%; NPC1 prom act: 3%; ELG1 Luc conf: 2.5µM*; ELG1 MMS Luc: 0%; ELG1 5-FU: inconclusive; ELG1 MMS cell: -1%; Cell viab unstim: inconclusive

What do the screens show for `COc1cc2c(cc1OC)CN(C(=O)c1nn(Cc3ccccc3)c(=O)c3ccccc13)CC2`?
Rab9 promoter act: -9%; FLuc modulator: 2%; ELG1 DNA repair: 2.6µM*; ELG1 genotoxic: -11%; NPC1 prom act: -6%; ELG1 Luc conf: 1.1µM*; ELG1 MMS Luc: inconclusive; ELG1 5-FU: inconclusive; ELG1 MMS cell: inconclusive; Cell viab unstim: inconclusive

Results for CCOC(=O)c1sc2nc(C)cc(C)c2c1NC(=O)c1ccco1 ?
Rab9 promoter act: 1%; SMN2 splice up: 3%; FLuc modulator: -1%; ELG1 DNA repair: -9%; ELG1 genotoxic: 0%; NPC1 prom act: -4%

How did COCCNC(=S)N/N=C/c1ccccc1C(=O)O do in these assays?
Rab9 promoter act: 2%; SMN2 splice up: 4%; FLuc modulator: 2%; ELG1 DNA repair: inconclusive; ELG1 genotoxic: -7%; NPC1 prom act: -1%

How did Cc1ccc(CNC(=O)C2CCN(S(=O)(=O)c3c(C)noc3/C=C/c3ccccc3F)CC2)o1 do in these assays?
FLuc modulator: 1%

What do the screens show for `CC(C)(C)OC(=O)NCc1ccc(NC(=O)c2nc[nH]c2C(=O)NCCCCCCNC(=O)c2[nH]cnc2C(=O)Nc2ccc(CNC(=O)OC(C)(C)C)cc2)cc1`?
ELG1 DNA repair: 2.3µM*; ELG1 genotoxic: -4%; ELG1 Luc conf: 1.1µM*; ELG1 MMS Luc: 25µM*; ELG1 5-FU: inconclusive; ELG1 MMS cell: inconclusive; Cell viab unstim: inconclusive

How did O=C(COc1ccccc1F)Nc1ccc(-c2nc3ccccc3s2)cc1 do in these assays?
Rab9 promoter act: 0.63µM*; NPC1 prom act: 0.89µM*; ELG1 FLuc counter: 69%; Cell viab unstim: -16%; FLuc enzyme: inconclusive

Bioassay records: PubChem, National Center for Advancing Translational Sciences (NCATS)
